From PubChem BioAssay (NCATS) come the findings set out here.

Assay [1] addresses Cytochrome P450 2C9 (Homo sapiens) (UniProt P11712). The experiment in a line: Cytochrome P450 family 2 subfamily C member 9 (CYP2C9) small molecule antagonists: luciferase biochemical (cell-free) qHTS assay (AID 1645842; active = well fitted curve in the direction sought with a large enough effect in the repeat runs; an effect the other way counts as inactive or inconclusive; note: nearly all actives have a fitted effect of over 55% in size). The settings on record: P450-Glo CYP2C9 enzyme assay, luciferin luminescence; series mostly up to 57.4 µM. The method in brief: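 P450-Glo CYP2C9 system: proluciferin substrate with enzyme in mix containing 0.4% BSA, 10 min at room temperature, then NADPH regeneration solution added and incubated 1 h at 37C. Detection reagent stopped reaction; luminescence read after 20 min as RLU.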

Assay [2] can be described thus: Primary qHTS for inhibitors of nuclear receptor binding SET domain protein 2 (NSD2) in an isogenic RCH-ACV NSD2 p.E1099K mutant (9B) (AID 1645876). Note: nearly all actives have a fitted effect of over 70% in size. Particulars: RCH-ACV NSD2 E1099K (9B) viability, CellTiter-Glo, 72 h; series mostly up to 44.9 µM. Background: Quantitative high-throughput screening tests each substance at several concentrations.
Assay [3] is described as follows: Primary qHTS for inhibitors of nuclear receptor binding SET domain protein 2 (NSD2) in an RCH-ACV wild type WT cells (2C) (AID 1645877). Note: nearly all actives have a fitted effect of over 70% in size. Particulars: RCH-ACV (leukaemia line) NSD2 WT (2C) viability, CellTiter-Glo, 72 h; series mostly up to 44.9 µM.

Where “and” joins values, the source holds several entries; their conditions need not be identical. Identical values can stand only once. Results filed as inconclusive are left out. Calls of active or inactive are those of the source. Unless noted, calls come from the whole dose curve; as a rule, active = well fitted curve in the direction sought with a large enough effect; inconclusive = small, poorly fitted or top-dose-only effect, or another doubt; inactive = no such curve, though single readings can be large; an effect the other way counts as inactive or inconclusive.
Potency is the fitted concentration of half-maximal effect.

Sequence of Cytochrome P450 2C9 (Homo sapiens) (P11712 whole entry, looked up): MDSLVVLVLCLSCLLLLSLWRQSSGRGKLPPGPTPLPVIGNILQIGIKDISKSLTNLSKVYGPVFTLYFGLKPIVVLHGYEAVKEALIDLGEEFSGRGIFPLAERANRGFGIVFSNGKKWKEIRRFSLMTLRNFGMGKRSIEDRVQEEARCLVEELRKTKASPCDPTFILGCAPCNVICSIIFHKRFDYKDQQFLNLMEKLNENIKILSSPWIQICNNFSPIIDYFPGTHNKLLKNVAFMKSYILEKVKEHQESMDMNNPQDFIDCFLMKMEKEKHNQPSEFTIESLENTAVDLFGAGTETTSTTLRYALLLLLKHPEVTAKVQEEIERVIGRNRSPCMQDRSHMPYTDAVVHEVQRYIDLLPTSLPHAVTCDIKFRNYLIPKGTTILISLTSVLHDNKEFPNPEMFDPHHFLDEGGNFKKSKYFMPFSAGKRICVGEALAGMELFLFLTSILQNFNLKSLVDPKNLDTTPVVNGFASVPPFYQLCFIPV

`O=C(NCCCNc1nc(Nc2cccc(CN3CCOCC3)c2)ncc1C1CC1)C1CCC1`: the Potency in assay [1] is 8.49 µM (active); in assay [2], 2.63 µM (active); in assay [3], 1.18 µM (active).

Take `Cn1ncc(Cl)c1-c1cc(C(=O)NC(CN)Cc2ccc(F)c(F)c2)oc1Cl` (stereo not drawn): the Potency is 8.49 µM (active) in assay [1]; 728 nM (active) and 833 nM (active) in assay [2]; 817 nM (active) and 742 nM (active) in assay [3].

For `COCCCNC(=O)c1ccc(Cn2c(=O)c3ccccc3n(Cc3ccc(C(C)C)cc3)c2=O)cc1`, the Potency in assay [1] is 1.51 µM (active). In addition, the Potency result in assay [2] and in assay [3] was “inactive” in each case.

In the case of `CNC(=O)[C@@H](c1ccccc1)N1CCc2cc(OC)c(OC)cc2[C@@H]1CCc1ccc(C(F)(F)F)cc1`, the Potency in assay [1] was 6.74 µM (active); in assay [2], 23 µM (active); in assay [3], 16.3 µM (active).

In the case of `CCOC(=O)c1cnn(-c2ccccc2)c1NC(=O)c1cc2nc(-c3ccco3)cc(C(F)(F)Cl)n2n1`, the Potency in assay [1] is 3.38 µM (active). Further, the Potency entry in assay [2] and in assay [3] was “inactive” each time.

Turning to `COc1ccc2c(NC(=O)Nc3cccc(C(F)(F)F)n3)ccnc2c1`, the Potency in assay [1] is 3.01 µM (active); in assay [2] it was 4.09 µM (active); in assay [3] it was 3.25 µM (active).

On to `CCCc1cc(C)[nH]c(=O)c1CNC(=O)c1cc(-c2ccnc(N3CCN(C)CC3)c2)cc2c1cnn2C(C)C`, for which the Potency in assay [1] was 13.5 µM (active); in assay [2], 12.9 µM (active) and 16.6 µM (active); in assay [3] it was 9.16 µM (active) and 16.6 µM (active).

Consider `Cc1cc2sc(NC(=O)Cc3ccccc3)nc2cc1Cl`, for which the Potency entry in assay [1], in assay [2] and in assay [3] was “inactive” each time.

For `O=C(Nc1ccc(C(O)(C(F)(F)F)C(F)(F)F)cc1)c1ccc(C(F)(F)F)cc1`, the Potency was 10.7 µM (active) in assay [1], 5.78 µM (active) in assay [2] and 5.78 µM (active) in assay [3].

Regarding `CC[C@H]1CN(c2nc(N)c(C(N)=O)nc2Cl)CCN1C1CCN(Cc2ccc(Cl)cc2)CC1`, the Potency in assay [1] is 7.56 µM (active). Besides, the Potency result in assay [2] and in assay [3] was “inactive” throughout.

For the compound `CCOc1nc(NC(=O)Cc2cc(OC)ccc2OC)cc(N)c1C#N`, the Potency in assay [1] was 0.301 µM (active). Also, the Potency result in assay [2] and in assay [3] was “inactive” throughout.

For the compound `Cc1ccc(C(=O)Nc2ccc(CN3CCN(C)CC3)c(C(F)(F)F)c2)cc1C#Cc1cnc2[nH]ncc2c1`, the Potency in assay [1] is 4.77 µM (active); in assay [2], 11.5 nM (active) and 26.3 nM (active); in assay [3], 14.5 nM (active) and 41.7 nM (active).

`O=C(NCCN1CCN(c2cccc3c2OCCO3)CC1)c1ccc(F)cc1`: the Potency in assay [1] is 19 µM (active). Also, the Potency entry in assay [2] and in assay [3] was “inactive” throughout.

In the case of `C=CC(=O)N1CCC(Oc2cc3c(Nc4ccc(Cl)c(Cl)c4F)ncnc3cc2OC)CC1`, the values for the Potency in assay [1], in assay [2] and in assay [3] were 9.52 µM (active), 4.68 µM (active) and 4.68 µM (active), respectively.

For the compound `Cc1c(OCc2cccc(-c3ccc(C(=O)O)cc3)c2)cc2c(c1C)C(=O)C(C1CCCC1)C2` (stereo not drawn), the Potency in assay [1] is 19 µM (active). For the same compound, the Potency entry in assay [2] and in assay [3] was “inactive” in each case.

As for `Fc1ccc(N2CCCCC2)c(NC(=S)c2ccncc2)c1`, the Potency is 6.01 µM (active) in assay [1], 10.3 µM (active) in assay [2] and 12.9 µM (active) in assay [3].

For `CCNC(=O)c1noc(-c2cc(Cl)c(O)cc2O)c1-c1ccc(OC)cc1`, the Potency is 3.38 µM (active) in assay [1], 0.129 µM (active) in assay [2] and 0.115 µM (active) in assay [3].

For the compound `Cc1nc(C#Cc2ccnc(Cl)c2)c(C)n1-c1ccc(F)cc1`, the Potency result in assay [1] was “inactive”. Besides, the Potency in assay [2] and in assay [3] was 11.5 µM (active) in each case.

Consider `C#CC(=O)N(c1ccc(OC)cc1OC)C(C(=O)NCC(=O)OCC)c1cccs1` (stereo not drawn), for which the results for the Potency in assay [1], in assay [2] and in assay [3] were 12 µM (active), 0.183 µM (active) and 0.0649 µM (active), respectively.

For the compound `CC(C)(C)c1ccc(C(=O)Nc2cn3cc(-n4ccnc4)ccc3n2)cc1`, the Potency in assay [1] was 7.56 µM (active). Moreover, the Potency entry in assay [2] and in assay [3] was “inactive” in each case.

For `CC(=O)NCc1cccc(OC[C@@H](O)CNCCc2ccc(NS(=O)(=O)c3ccccc3)cc2)c1`, the Potency in assay [1] is 0.674 µM (active). Also, the Potency entry in assay [2] and in assay [3] was “inactive” throughout.

Turning to `CCCC(Nc1nc(-c2ccc(NC(=O)NCC)c(OC)c2)ncc1C)c1cccnc1` (stereo not drawn), the Potency was 0.239 µM (active) in assay [1], 0.183 µM (active) in assay [2] and 0.115 µM (active) in assay [3].

With `N#Cc1ccc2ncnc(NCCc3ccccc3)c2c1`, the Potency is 26.8 µM (active) in assay [1], 6.49 µM (active) in assay [2] and 4.09 µM (active) in assay [3].

As for `CCCCNc1ncc(C(=O)NCc2ccc(-n3ccnc3)cc2)c(NC2CCC(O)CC2)n1` (stereo not drawn), the results for the Potency in assay [1], in assay [2] and in assay [3] were 0.849 µM (active), 5.78 µM (active) and 4.59 µM (active), respectively.

For `Cc1cc2occ(CN(C)CCN(C)Cc3cn(-c4cccc(C(F)(F)F)c4)c4ccccc34)c(=O)c2cc1C`, the Potency in assay [1] was 21.3 µM (active); in assay [2] it was 7.28 µM (active); in assay [3], 7.28 µM (active).

Take `CN(C)C(=O)Nc1cccc(-c2ccc(N(C)C)cc2)c1`: in assay [1], the Potency was 23.9 µM (active). The Potency entry in assay [2] and in assay [3] was “inactive” each time.
